Data as given in PubChem BioAssay (NCI).
This is part of a sample that, as a whole, favours compounds with a hit. Of some 79,000 tested, about 15% had one in any assay. Active and inactive are the calls of the source. No stated cut-off is given here; in the data, active means growth inhibition above about 70%; inactive means the rest.

Assays:
[1] = NCI Yeast Anticancer Drug Screen. Data for the rad52 strain (AID 147);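 further: 0% = growth of vehicle-treated control cultures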; conditions: S. cerevisiae rad52 mutant growth inhibition, hits give high values
How it was run: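 Compounds are applied to a genetically defined yeast strain lacking normal DNA damage repair, and inhibition of growth is expressed relative to cultures given vehicle only.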

[2] = NCI Yeast Anticancer Drug Screen. Data for the wt1 strain (AID 149);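 further: 0% = growth of vehicle-treated wt1 cultures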; conditions: S. cerevisiae wt1 strain (SPY 50644) growth inhibition, hits give high values
How it was run: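 Each compound is tested on wt1 yeast and the loss of growth versus vehicle gives the inhibition value.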

[3] = NCI Yeast Anticancer Drug Screen. Data for the rad50EPP+ strain (AID 151);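 further: 0% = growth of vehicle-treated control cultures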; conditions: S. cerevisiae rad50 mutant strain, hits give high values
How it was run: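 Compounds were applied to the rad50EPP+ yeast strain, which bears a defined DNA repair alteration, and growth inhibition was determined relative to vehicle-treated cultures.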

[4] = NCI Yeast Anticancer Drug Screen. Data for the mgt1 strain (AID 153); conditions: S. cerevisiae mgt1 mutant growth inhibition, hits give high values
How it was run: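 Strain: mgt1 yeast, one of a set carrying defined DNA damage repair or cell cycle control alterations. Compound-treated growth compared with vehicle.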

[5] = NCI Yeast Anticancer Drug Screen. Data for the rad50 strain (AID 155);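 further: 0% = growth of vehicle-only cultures of the same strain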; conditions: S. cerevisiae rad50 strain growth inhibition, hits give high values
How it was run: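 Vehicle-treated cultures provide the reference for the growth inhibition reported for compound-exposed, repair-deficient yeast.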

[6] = NCI Yeast Anticancer Drug Screen. Data for the mec2-1 strain (AID 157); conditions: S. cerevisiae mec2-1 strain, hits give high values
How it was run: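 Strain: mec2-1 (DNA repair/cell cycle alteration). Compound exposure, then growth measured; inhibition expressed relative to vehicle.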

[7] = NCI Yeast Anticancer Drug Screen. Data for the rad14 strain (AID 159);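 further: 0% = growth of vehicle-treated control cultures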; conditions: S. cerevisiae rad14 strain growth inhibition, hits give high values
How it was run: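 Inhibition of growth is reported for a repair-deficient yeast mutant following compound treatment, calculated relative to cultures that received vehicle.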

[8] = NCI Yeast Anticancer Drug Screen. Data for the sgs1 mgt1 strain (AID 161);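 further: 0% = growth of cultures given vehicle only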; conditions: S. cerevisiae sgs1 mgt1 strain, hits give high values
How it was run: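 Mutant yeast exposed to compound; growth scored against vehicle-only wells.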

[9] = NCI Yeast Anticancer Drug Screen. Data for the CLN2oe strain (AID 163);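 further: 0% = growth of vehicle-only control cultures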; conditions: S. cerevisiae CLN2oe strain, hits give high values
How it was run: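 Growth of a genetically modified yeast strain is measured after compound exposure and compared with cultures given vehicle alone.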

[10] = NCI Yeast Anticancer Drug Screen. Data for the cln2 rad14 strain (AID 165);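 further: 0% = growth equal to vehicle treated cultures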; conditions: S. cerevisiae cln2 rad14 strain, hits give high values
How it was run: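 Compounds are applied to the cln2 rad14 yeast strain, and growth is then compared with that of vehicle-treated cultures to give inhibition.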

[11] = NCI Yeast Anticancer Drug Screen. Data for the bub3 strain (AID 167); conditions: S. cerevisiae bub3 mutant strain, hits give high values
How it was run: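 Mutant yeast screening strain plus compound; vehicle-treated cultures serve as the 0% inhibition reference.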

[12] = NCI Yeast Anticancer Drug Screen. Data for the wt2 strain (AID 169); conditions: S. cerevisiae wt2 strain growth inhibition, hits give high values
How it was run: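 This strain belongs to a panel of yeast strains with defined genetic alterations in DNA damage repair or cell cycle control. Compounds are applied, and growth inhibition is measured against vehicle-treated cultures.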

[13] = NCI Yeast Anticancer Drug Screen. Data for the mlh1 strain (AID 171);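 further: 0% = growth of vehicle-treated control cultures of the same strain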; conditions: S. cerevisiae mlh1 strain growth inhibition, hits give high values
How it was run: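 Growth of the mutant yeast strain after compound exposure, expressed as inhibition relative to vehicle-only controls.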

[14] = NCI Yeast Anticancer Drug Screen. Data for the sgs1 strain (AID 173);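 further: 0% = growth of vehicle-only control cultures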; conditions: S. cerevisiae sgs1 mutant, hits give high values
How it was run: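 Growth of a yeast strain bearing a defined genetic alteration is measured after compound treatment. Inhibition is expressed relative to vehicle-only controls.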

[15] = NCI Yeast Anticancer Drug Screen. Data for the mlh1 rad18 strain (AID 175); conditions: S. cerevisiae mlh1 rad18 strain growth inhibition, hits give high values
How it was run: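 Read-out is yeast growth inhibition, calculated against vehicle-only controls. The compound was applied to a strain engineered with DNA damage repair alterations.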

[16] = NCI Yeast Anticancer Drug Screen. Data for the rad18 strain (AID 177); conditions: S. cerevisiae rad18 mutant growth inhibition, hits give high values
How it was run: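 Growth of the mutant yeast strain after compound exposure, normalised to vehicle-only cultures.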

[17] = at 5.0 µM (retest, dose inferred, filed as 0.5)
[18] = at 50.0 µM (retest, dose inferred, filed as 5.0)

Measured: growth inhibition

CC(=O)/C=C/c1cccc([N+](=O)[O-])c1
inactive: [1]; at 1.2 µM 2% | [1]; at 3.7 µM 4% | [1]; at 11.0 µM 9% | [1]; at 33.0 µM 29% | [2]; at 1.2 µM 1% | [2]; at 3.7 µM 4% | [2]; at 11.0 µM 8% | [2]; at 33.0 µM 16% | [2]; at 100.0 µM 68% | [3]; at 1.2 µM 3% | [3]; at 3.7 µM 7% | [3]; at 11.0 µM 29% | [4]; at 1.2 µM 1% | [4]; at 3.7 µM 2% | [4]; at 11.0 µM 7% | [4]; at 33.0 µM 48% | [5]; at 1.2 µM 0% | [5]; at 3.7 µM 3% | [5]; [17] -4% | [5]; at 11.0 µM 8% | [5]; at 33.0 µM 20% | [6]; at 1.2 µM 0% | [6]; at 3.7 µM 2% | [6]; [17] 2% | [6]; at 11.0 µM 3% | [6]; at 33.0 µM 29% | [6]; [18] 56% | [6]; at 50.0 µM 51% | [7]; at 1.2 µM -2% | [7]; at 3.7 µM 0% | [7]; at 11.0 µM 7% | [7]; at 33.0 µM 21% | [8]; [17] -3% | [8]; at 50.0 µM 48% | [9]; at 1.2 µM -2% | [9]; at 3.7 µM -2% | [9]; at 11.0 µM 1% | [9]; at 33.0 µM 6% | [9]; at 100.0 µM 44% | [10]; [17] 5% | [10]; [18] 4% | [10]; at 50.0 µM 6.15% | [11]; at 1.2 µM -4% | [11]; at 3.7 µM -5% | [11]; [17] 31% | [11]; at 11.0 µM -2% | [11]; at 33.0 µM 28% | [12]; at 1.2 µM 1% | [12]; at 3.7 µM 4% | [12]; at 11.0 µM 10% | [12]; at 33.0 µM 28% | [13]; at 1.2 µM 2% | [13]; at 3.7 µM 1% | [13]; at 11.0 µM 10% | [13]; at 33.0 µM 32% | [14]; at 1.2 µM 1% | [14]; at 3.7 µM 7% | [14]; at 11.0 µM 15% | [14]; at 33.0 µM 50% | [15]; [17] 12% | [16]; at 1.2 µM 1% | [16]; at 3.7 µM 2% | [16]; at 11.0 µM 21% | [16]; at 33.0 µM 22%
active: [1]; at 100.0 µM 86% | [3]; at 33.0 µM 81% | [3]; at 100.0 µM 98% | [4]; at 100.0 µM 94% | [5]; [18] 84% | [5]; at 50.0 µM 82% | [5]; at 100.0 µM 89% | [6]; at 100.0 µM 95% | [7]; at 100.0 µM 91% | [8]; [18] 85% | [11]; [18] 89% | [11]; at 50.0 µM 72.4% | [11]; at 100.0 µM 91% | [12]; at 100.0 µM 88% | [13]; at 100.0 µM 95% | [14]; at 100.0 µM 95% | [15]; [18] 94% | [15]; at 50.0 µM 81.7% | [16]; at 100.0 µM 77%
